CDC25B CDK2 inh: primary biochemical HTRF screen for blockers of M-phase inducer phosphatase 2 binding to CDK2/cyclin A; HTRF CDC25B-CDK2/CyclinA binding, anti-His/anti-Flag; active compounds read high; z-score (no concentration beside the values); actives 0.72% (n = 94,000); in the data active = z-score above about 3.2
HIV TAR-Tat: TAR RNA-Tat peptide displacers, HIV-1, primary screen, biochemical, FRET, FAM/TAMRA-labeled Tat | HIV-1 TAR RNA, Tat peptide displacement FRET; active compounds read high | z-score (no concentration beside the values) | actives 0.6% (n = 100,000); active = z-score of 3 or more in at least 2 runs
* = called active by the depositor; . = no result given. A selection: hits, their analogues and other compounds. The true share with any hit is near 0.93%.

SMILES | CDC25B CDK2 inh | HIV TAR-Tat
COc1cc(-c2coc3cc(OCc4ccccc4)c(OC)c(O)c3c2=O)cc(OCc2ccccc2)c1OC | . | 25.8*
Cc1c(C(=O)O)sc2ncnc(Nc3ccc(C(C)C)cc3)c12 | . | 2.58
Cn1c(C(=O)N2CCN(C(=O)c3ccco3)CC2)cc2c(=O)n(C)c3ccccc3c21 | -1.73 | 1.1
CCc1ccc(-c2nnc(-c3ccc(Cl)cc3)o2)cc1 | -0.29 | -0.06
CCc1ccc(S(=O)(=O)Nc2ccc3oc(=O)sc3c2)cc1 | -2.12 | 2.18
COc1ccc(-c2cc3c4c(C)n(Cc5ccccc5)c(C)c4c(C)nn3c2)cc1 | -1.81 | -0.42
CC(C)(CO)NCc1cc(Br)ccc1OCc1ccccc1 | 0.31 | -0.65
COc1ccc(-c2noc(N3CCN(C)CC3)n2)cc1OC | . | 0.09
Cn1ccc(-c2nc3ccccc3s2)n1 | -0.87 | .
CC(C)Cn1cc(NC(=O)Nc2ccc(Br)cc2F)c2ccccc2c1=O | 14.5* | -0.05
CCC(=O)Nc1ccc2nc3c(=O)[nH]c(=O)[nH]c3nc2c1 | 2.87 | -4.73
CCCCc1nn2c(=O)cc(CSc3ccccc3NC(=O)c3ccco3)nc2s1 | . | 0.87
CCCSc1nc(=O)c2c(n1C)NC(=O)CC2c1cc(Br)ccc1OC (stereo unspecified) | -1.26 | -0.23
CC(C)Cn1cc(NC(=O)Nc2cc(F)ccc2F)c2ccccc2c1=O | . | 1.13
Cc1ncc(CCCCN(C)C)c2c1[nH]c1ccccc12 | 1.14 | 3.66
CCCSc1ncc(CO)n1Cc1ccc(OC)cc1 | . | 1.72
CCN(CC)S(=O)(=O)N(CC(=O)O)CC(=O)O | . | 0.75
CCN(CC)c1ccc(Nc2nc(-c3sc(NC(C)=O)nc3C)cs2)cc1 | -0.29 | 0.82
Cc1[nH]c(=S)[nH]c(=O)c1CCC(=O)O | -0.46 | .
Cc1nc(N2C(=O)c3oc4ccccc4c(=O)c3C2c2ccc(Br)cc2)sc1C (stereo unspecified) | -1.95 | -0.02
CCC1CCCCN1S(=O)(=O)c1ccc2[nH]c(=O)ccc2c1 (stereo unspecified) | . | 6.55*
Cc1ccc(S(=O)(=O)Nc2ccc(O)c3cccnc23)cc1 | 8.33* | 0.05
COc1ccc2cc(NC(=O)Nc3ccc(OC)c4cccnc34)n(C)c2c1 | 14.4* | 0.07
O=C(COc1ccc(Br)cc1)Nc1ccc2nsnc2c1 | -2.14 | 0.87
Cc1ccccc1N1CSC2=C(C#N)C(c3ccc(F)cc3)CC(=O)N2C1 (stereo unspecified) | 4.36* | -1.91
SMILES | CDC25B CDK2 inh | HIV TAR-Tat
O=C1NC(NS(=O)(=O)c2ccccc2)(C(F)(F)F)C(=O)N1c1ccc(F)c(Cl)c1 (stereo unspecified) | 18.2* | .
CC(=O)Nc1nc2c(s1)Cc1ccccc1-2 | 18.5* | .
FC(F)(F)c1cnc(NCCCNC(=S)Nc2cccnc2)c(Cl)c1 | 1.86 | .
O=C(N[C@@H](Cc1ccccc1)C(=O)CCl)OCc1ccccc1 | -2.21 | 0.24
COc1cccc(C(=O)Nc2n[nH]c3ccccc23)c1 | 5.16* | .
O=C(CSc1n[nH]c(-c2ccncc2)n1)c1c[nH]c2ccccc12 | 6.81* | -0.52
CCc1nnc2c(NC(C)c3ccccc3)nc3ccccc3n12 (stereo unspecified) | . | -0.56
COc1cc2c(NC3CCN(C)CC3)cc(N3CCCCN(C)CC3)cc2cc1OCCOCCN(C)C | . | 8.27*
COCCNc1cc(N2CCCC2)c2noc3c2c1C(=O)c1ccccc1-3 | -2.06 | -1.21
Clc1ccc(-c2nnc(-c3ccccc3)o2)cc1 | -2.71 | -1.05
CCOc1cc(C2Nc3cccc4cccc(c34)N2)ccc1O | -4.41 | 8*
O=C(O)CNC(=O)CCCCC(=O)NCC(=O)O | 10.4* | .
COc1cc(/C=C2/SC(=S)NC2=O)ccc1OCCSc1ccc(C)cc1 | -1.87 | .
COC(=O)C1=C(C)NC2=C(C(=O)CC(c3ccc(OC)cc3)C2)C1c1ccc2c(c1)OCO2 (stereo unspecified) | -1.44 | 0.16
CC(=O)NC1=NN(C(C)=O)C(c2ccc(C)o2)S1 (stereo unspecified) | -2.34 | 15.9*
CN(CCNC(=O)c1ccc2c(=O)n3c(nc2c1)CCCC3)C1CCCCC1 | . | 1.03
CCc1cc2c(cc3c(=O)n(CC(=O)N4CCN(c5ccccn5)CC4)ncn32)s1 | -1.62 | -0.33
CSc1cccc(NC(=O)CCc2nc3sc4c(c3c(=O)[nH]2)CCCC4)c1 | . | -1.27
CCCc1cc(C(N)=S)ccn1 | . | 22.2*
CCOc1ccc(C2CC(=O)N3CN(c4ccc(CCO)cc4)CSC3=C2C#N)cc1 (stereo unspecified) | 7.2* | -1.59
CCOCCn1c(CN2CCOCC2)nc2c1c(=O)n(C)c(=O)n2C | -1.93 | -0.35
Nc1ccc(O)c2c1C(=O)c1c(N)ccc(O)c1C2=O | -2.59 | .
O=C(O)CCCC(=O)Nc1cccc2cccnc12 | -0.19 | 1.35
O=C1COc2cc(-c3c(N4CCCC4)c(=O)c3=O)ccc2N1 | . | 11*
Cc1oc2c(O)c(O)ccc2c(=O)c1-c1ccccc1 | -4.99 | .
